Most compounds without a hit are left out; they make up all but 12% or so of the library.
BAZ2B inh = blocks human BAZ2B. Q9UIF8. AlphaScreen BAZ2B-H3K14Ac peptide displacement. Potency, µM (doses to about 114 µM), without a hit: at the top dose activity change, negative = inhibition, actives largely listed as inhibitors. 360,000 compounds, 4.4% hits; also: potency is read from the fitted curve at half-maximal effect; % is scaled to controls: 0 for no effect and ±100 for the full control effect; nearly all actives have a fitted effect of over 60% in size
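Compounds, titrated to a top concentration of 110 uM, were incubated 30 min at room temperature with preformed BAZ2B/acetyl-K14 H3 peptide complex (50 nM each). Proximity signal was measured by AlphaScreen after 20 min with beads.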
PI5P4Ka inh = PI5P4K alpha (human) kinase inhibition | PI5P4Kalpha enzyme, ADP-Glo luminescence, 60 min; hits give low values | max response, % | 330,000 compounds, 1.2% hits | AID 652105; active = max response of -50% or lower; inconclusive = between -30% and -50%; inactive = -30% or higher; also: value at the top dose of about 77 µM; % is scaled to controls: 0 for no effect and ±100 for the full control effect
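Reactions run in 0.038 M HEPES pH 7.4, 0.28 mM EGTA, 0.1% CHAPS and 5% DMSO, with PI5P4Kalpha, substrate, compound and 5 microM ATP final, one hour at room temperature. Readout is ADP-Glo luminescence.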
G9a block = inhibitors of human histone lysine methyltransferase G9a; Q96KQ7; G9a H3K9 monomethylation, AlphaScreen, 2 h; AID 504332; 350,000 compounds, 8.8% hits; Potency, µM (top dose mostly 102 µM), for the others: at the top dose activity, negative = inhibition, most hits filed as inhibitors; also: potency is read from the fitted curve at half-maximal effect; % is scaled to controls: 0 for no effect and ±100 for the full control effect; nearly all actives have a fitted effect of over 75% in size
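G9a (20 nM) preincubated 15 min RT with compounds, then 500 nM biotinylated H3K9 peptide and 20 uM SAM added; 2 h RT reaction. Monomethyl-H3K9 product detected by AlphaScreen with anti-H3K9me1 antibody, streptavidin donor and anti-rabbit IgG acceptor beads.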
PLK1 PBD inh = PLK1 (human) polo-box domain binding inhibition; Plk1 PBD binding of FITC phosphopeptide, fluorescence polarization; Potency, µM, inactives show max response, negative = inhibition, hits mostly inhibitors; 360,000 compounds, 2.8% hits; AID 720504; also: potency is read from the fitted curve at half-maximal effect; series mostly up to about 57 µM; % is scaled to controls: 0 for no effect and ±100 for the full control effect; nearly all actives have a fitted effect of over 65% in size
Target sequence (P53350 whole entry, looked up, the tested form may be a part): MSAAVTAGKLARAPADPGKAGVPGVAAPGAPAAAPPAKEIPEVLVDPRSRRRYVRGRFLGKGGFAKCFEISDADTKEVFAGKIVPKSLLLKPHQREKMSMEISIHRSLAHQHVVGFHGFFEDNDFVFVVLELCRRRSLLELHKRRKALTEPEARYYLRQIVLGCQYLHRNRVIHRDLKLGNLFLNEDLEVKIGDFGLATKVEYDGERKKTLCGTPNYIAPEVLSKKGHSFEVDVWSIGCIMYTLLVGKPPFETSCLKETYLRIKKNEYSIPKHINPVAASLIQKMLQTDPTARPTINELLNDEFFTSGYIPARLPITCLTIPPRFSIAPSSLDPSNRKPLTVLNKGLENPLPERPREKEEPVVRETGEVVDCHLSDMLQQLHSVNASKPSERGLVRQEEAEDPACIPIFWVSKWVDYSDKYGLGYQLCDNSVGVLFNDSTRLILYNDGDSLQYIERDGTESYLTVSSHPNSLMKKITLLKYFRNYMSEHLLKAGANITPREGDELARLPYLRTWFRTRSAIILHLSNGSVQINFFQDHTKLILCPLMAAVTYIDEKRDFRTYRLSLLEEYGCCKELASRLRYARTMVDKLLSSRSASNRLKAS
JMJD2A Tudor = inhibitors of human JMJD2A Tudor domain | AlphaScreen JMJD2A-Tudor / H3K4me3 peptide binding | Potency, µM (top dose mostly 114 µM), for the others: top-dose activity change, negative = inhibition, usual class: inhibitors | 390,000 compounds, 4.4% hits; also: potency is read from the fitted curve at half-maximal effect; % is scaled to controls: 0 for no effect and ±100 for the full control effect; nearly all actives have a fitted effect of over 50% in size
HP1b chromo inh = blocks HP1-beta chromodomain binding to methylated histone tails; P83916; AlphaScreen HP1-beta / biotin-H3K9me3 peptide binding; Potency, µM (top dose mostly 114 µM), without a hit: top-dose activity change, negative = inhibition, actives largely listed as inhibitors; 390,000 compounds, 0.56% hits; also: potency is read from the fitted curve at half-maximal effect; nearly all actives have a fitted effect of over 70% in size
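AlphaScreen: HP1-beta (50 nM) preformed 30 min with biotin-H3(1-18)K9me3 peptide (50 nM) in PBS pH 7.4, 0.01% Tween-20. Compound added for 30 min at RT, then streptavidin donor/nickel chelate acceptor beads (10 ug/mL) for 30 min.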
* marks the source's active call; other numbers are inactive results; ? = inconclusive; / = no result shown; [ ] = another dose, or the depositor's remark. Unless noted, calls follow the shape of the dose curve; as a rule, active = well fitted curve in the direction sought with a large enough effect; inconclusive = small, poorly fitted or top-dose-only effect, or another doubt; inactive = no such curve, though single readings can be large; an effect the other way counts as inactive or inconclusive.

SMILES | BAZ2B inh | PI5P4Ka inh | G9a block | PLK1 PBD inh | JMJD2A Tudor | HP1b chromo inh
COc1cccc(=O)c2c(C)n(CC(=O)c3ccccc3)c(C)c12 | ? | ? | ? | -11% | -34% | -5%
C/C(=N\NC(=O)c1ccoc1C)c1ccc(Cl)s1 | -10% | 2 | 9% | -2% | -13% | 19%
CN1/C(=C\C=C2/SC(=S)NC2=O)C(C)(C)c2ccccc21 | 7.9µM* | -77* | 7.9µM* | 82% | ? | ?
COC(=O)c1ccc(NC(=O)CC2C(=O)N(c3ccccc3)C(=O)N2C2CCCC2)cc1 (stereo not given) | 3% | / | -40%[59 µM] | / | -10% | 10%
Cc1ccc(Nc2nnc(SCC(=O)Nc3ncc(S(=O)(=O)c4ccc([N+](=O)[O-])cc4)s3)s2)cc1 | -19% | -20 | -10%[59 µM] | -7% | -23% | -4%
CC(OC(=O)CCOc1ccccc1)C(=O)NC1CC1 (stereo not given) | -4% | 1 | 14%[0.501 µM] | -3% | -3% | 32%
CC(C)c1ccc(NC2CCCN(C(=O)c3ccc4nccnc4c3)C2)cc1 (stereo not given) | -26% | 5 | 79µM* | -7% | -25% | 13%
CNS(=O)(=O)c1cn(CC(=O)Nc2ccc(OC)cc2OC)cc1S(=O)(=O)NC | -13% | / | 0%[59 µM] | / | -4% | 30%
CC(=O)NC(CC(=O)NC1CCCCC1)c1ccccc1 (stereo not given) | -5% | -4 | 10µM* | -9% | -11% | 14%
N#Cc1ccccc1Cn1c(=O)n(CCCC(=O)NCc2ccc3c(c2)OCO3)c(=O)c2sccc21 | -9% | / | -34%[59 µM] | / | -8% | 28%
Cc1nnc(SCC(=O)Nc2cccc(S(=O)(=O)N3CCCC3)c2)n1C1CC1 | / | -4 | / | -3% | / | /
CCOC(=O)C1c2cccc(O)c2CCN1C(C)=O (stereo not given) | / | -20 | / | -10% | / | /
Cc1ccc(-c2cc(-c3ccc4c(c3)NC(=O)CO4)nc3c2COc2ccc(C)cc2-3)cc1 | -38% | / | 2%[59 µM] | / | -12% | 14%
Cc1cc2c(cc1C)N(C(=O)CCl)CCN2C(=O)CCl | / | -7 | / | ? | 40µM* | 30%
O=C(Nc1cccnc1)c1ccc(NS(=O)(=O)c2cc([N+](=O)[O-])ccc2Cl)cc1 | 79µM* | ? | 50µM* | -5% | -17% | 20%
CN[C@@H](CO)C(=O)NC[C@H]1O[C@@H](n2cc(C)c(=O)[nH]c2=O)C[C@@H]1O | / | 5 | / | -10% | / | /
CC(=O)Nc1ccc(NC(=O)c2ccc3c(c2)CCN3S(=O)(=O)c2ccc(Cl)cc2)cc1 | 0% | / | -22%[59 µM] | / | -14% | 19%
COc1ccc(/C=N/N2CCN(c3ccccc3OC)CC2)cc1OC | ? | / | 45µM* | 2% | ? | -11%
O=C(NC1CCCCC1)c1ccc(Cn2c(SCc3cccc(F)c3)nc3cccnc32)cc1 | -2% | / | -15%[59 µM] | / | -21% | 24%
NC(=O)C1CCCN(CCc2ccccc2)C1 (stereo not given) | -3% | / | 1%[59 µM] | -4% | -17% | 23%
COc1cc2nc(SCc3cccc(Cl)c3)n3nc(CCn4nc(C)cc4C)nc3c2cc1OC | / | / | -42%[59 µM] | / | -23% | 12%
CCOc1ccc(-n2nc3cc(C)c(N)cc3n2)cc1 | ? | 2 | / | -16% | 2% | 39%
CN(Cc1ccco1)C(=O)c1c[nH]c2ccc(S(=O)(=O)Nc3ccc4c(c3)OCCO4)cc2c1=O | ? | -7 | 89µM* | -4% | -26% | -26%
CC1=C(C(N)=O)C(c2ccncc2)n2nc(-c3ccccc3Cl)nc2N1 (stereo not given) | 9% | -2 | -11% | 30µM* | -6% | 2%
COc1ccc(S(=O)(=O)N2CCOCC2)cc1NC(=O)Cc1sc(C)nc1-c1ccc(F)cc1 | 4% | 3 | 50µM* | -3% | -22% | 7%
O=C(CSc1nncc(=O)[nH]1)NCc1ccccc1 | ? | -28 | 56µM* | 27µM* | 40µM* | 0%
Clc1ccc(C[n+]2csc3ccccc32)cc1 | 50µM* | -20 | ? | 27µM* | 50µM* | 23%

From PubChem BioAssay
